For 14 sequences, binding signal results are on record in PMC5700166.

The target in this test is T1, GST-Ap-NF-kB RHD (Exaiptasia pallida (Aiptasia), UniProt A0A913YAJ5 2-422).
T1 sequence: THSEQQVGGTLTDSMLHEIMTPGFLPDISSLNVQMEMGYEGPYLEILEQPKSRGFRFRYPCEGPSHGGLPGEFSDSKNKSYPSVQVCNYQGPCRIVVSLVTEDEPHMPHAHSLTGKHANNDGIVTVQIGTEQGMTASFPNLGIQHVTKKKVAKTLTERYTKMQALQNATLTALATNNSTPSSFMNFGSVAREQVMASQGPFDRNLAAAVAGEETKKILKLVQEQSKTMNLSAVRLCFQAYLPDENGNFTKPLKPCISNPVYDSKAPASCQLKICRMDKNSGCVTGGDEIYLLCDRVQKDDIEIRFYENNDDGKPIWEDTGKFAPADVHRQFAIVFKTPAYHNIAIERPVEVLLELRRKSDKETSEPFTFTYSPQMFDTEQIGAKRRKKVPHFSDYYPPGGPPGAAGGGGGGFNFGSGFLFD
Put plainly: protein-binding microarray (PBM); PBM: ~300 nM protein, 6 mM HEPES pH 7.8, 80 mM KCl, 0.5 mM EDTA, 0.5 mM EGTA, 6% glycerol, 35 ng/ul poly-dIdC, 1% milk, 1 h, room temperature; Ap Aiptasia and Nv Nematostella (sea anemones) / Co Capsaspora / Aq Amphimedon (sponge) / Dm Drosophila / Hu human; RHD is the Rel homology domain; high values mean tight binding. The following applies: dsDNA, one strand shown.
On to “CCGATTAACATCAAAGAATTCCCTGATGTTAATCGGGTCTTGATTCGCTTGACGCTGCTG”, for which the binding signal was determined as 5.56 z-score. For “CCGATTAACATCAGGGGGTTTAATGATGTTAATCGGGTCTTGATTCGCTTGACGCTGCTG” the value was 6.88 z-score.

“CCGATTAACATCAAATTCCCCCCTGATGTTAATCGGGTCTTGATTCGCTTGACGCTGCTG”: the binding signal is 8.5 z-score. For the sequence “CCGATTAACATCACGAATCCCCCTGATGTTAATCGGGTCTTGATTCGCTTGACGCTGCTG”, the binding signal was 8.06 z-score. In the case of “CCGATTAACATCACGGGGAATCCTGATGTTAATCGGGTCTTGATTCGCTTGACGCTGCTG”, the binding signal is 9.87 z-score. In turn, “CCGATTAACATCAGGGAAAATAATGATGTTAATCGGGTCTTGATTCGCTTGACGCTGCTG” registered a binding signal of 3.42 z-score.

The sequence “CCGATTAACATCAGGGGACTTTATGATGTTAATCGGGTCTTGATTCGCTTGACGCTGCTG” returned a binding signal of 7.86 z-score.

In the case of “CCGATTAACATCACATTCCCCCCTGATGTTAATCGGGTCTTGATTCGCTTGACGCTGCTG”, the binding signal came out at 6.91 z-score. Then “CCGATTAACATCAACAAACCCCCTGATGTTAATCGGGTCTTGATTCGCTTGACGCTGCTG”, with 6.74 z-score. For “CCGATTAACATCAGGAAACCCCATGATGTTAATCGGGTCTTGATTCGCTTGACGCTGCTG” the value was 5.38 z-score.

The sequence “CCGATTAACATCAAATTCCCCCTTGATGTTAATCGGGTCTTGATTCGCTTGACGCTGCTG” yielded a binding signal of 9.34 z-score. For the sequence “CCGATTAACATCAAAATTTCCCATGATGTTAATCGGGTCTTGATTCGCTTGACGCTGCTG”, the binding signal was 3.99 z-score. Then “CCGATTAACATCAGGCAACCCCCTGATGTTAATCGGGTCTTGATTCGCTTGACGCTGCTG”, with 5.96 z-score; and “CCGATTAACATCAAGGGTGGGAATGATGTTAATCGGGTCTTGATTCGCTTGACGCTGCTG”, with 1.69 z-score.
